Records with an inconclusive call do not appear. A call without a number means that no potency is given here. Activity calls are given as the source filed them. Unless noted, calls follow the shape of the dose curve; as a rule, active = well fitted curve in the direction sought with a large enough effect in the repeat runs; inconclusive = weak or mixed curves; inactive = no such curve, though single readings can be large; an effect the other way counts as inactive or inconclusive.
Experiments:
[1] = A CellTox Green Cytotoxicity Assay to monitor cytotoxicity in HEK293 cells - 32 hour (AID 1224881); conditions: CellTox Green fluorescence; series mostly up to 76.8 µM; also: nearly all actives have a fitted effect of over 40% in size; also: potency is read from the fitted curve at half-maximal effect
Procedure, shortened: (§1)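 HEK293 cells, 600/well, were preincubated 5 hours and then exposed to compounds at 37 C for up to 40 hours. A cell-impermeant cyanine dye staining dead-cell DNA was read by fluorescence at 0, 8, 16, 24, 32 and 40 h time points.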

[2] = A CellTox Green Cytotoxicity Assay to monitor cytotoxicity in HepG2 cells - 0 hour (AID 1224882); conditions: CellTox Green fluorescence; series mostly up to 76.8 µM; also: nearly all actives have a fitted effect of over 35% in size
Procedure, shortened: (§2)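 HepG2 cells, 600/well, preincubated 5 h with CellTox Green dye, then exposed to Tox21 compounds in DMSO at 37 C for up to 40 h. Dead-cell DNA fluorescence read at the indicated time point.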

[3] = A CellTox Green Cytotoxicity Assay to monitor cytotoxicity in HepG2 cells - 32 hour (AID 1224883); conditions: CellTox Green fluorescence; series mostly up to 76.8 µM; also: nearly all actives have a fitted effect of over 50% in size; also: potency is read from the fitted curve at half-maximal effect
Procedure, shortened: as §2

[4] = A CellTox Green Cytotoxicity Assay to monitor cytotoxicity in HEK293 cells - 8 hour (AID 1224884); conditions: CellTox Green fluorescence; series mostly up to 76.8 µM; also: nearly all actives have a fitted effect of over 35% in size; also: potency is read from the fitted curve at half-maximal effect
Procedure, shortened: as §1

[5] = qHTS RealTime-Glo MT Cell Viability Assay in HEK293 cells - 24 hour (AID 1224886); conditions: RealTime-Glo luminescence; series mostly up to 76.8 µM; also: nearly all actives have a fitted effect of over 50% in size; also: potency is read from the fitted curve at half-maximal effect
Procedure, shortened: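 HEK293 cells seeded with NanoLuc/prosubstrate reagent, rested 5 h at 37 C, then dosed and kept at 37 C up to 40 h. Nonlytic real-time luminescence from viable cells read at 0, 8, 16, 24, 32 and 40 h.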

[6] = qHTS RealTime-Glo MT Cell Viability Assay in HEK293 cells - 8 hour (AID 1224887); conditions: RealTime-Glo luminescence; series mostly up to 76.8 µM; also: nearly all actives have a fitted effect of over 50% in size; also: potency is read from the fitted curve at half-maximal effect
Procedure, shortened: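 600 cells/well were plated with the nonlytic NanoLuc/prosubstrate reagent, pre-incubated 5 h, then given 23 nL of compound in DMSO. Incubation at 37 C for 40 h, with luminescence from viable-cell-reduced substrate read repeatedly from 0 h.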

[7] = A CellTox Green Cytotoxicity Assay to monitor cytotoxicity in HEK293 cells - 16 hour (AID 1224888); conditions: CellTox Green fluorescence; series mostly up to 76.8 µM; also: nearly all actives have a fitted effect of over 35% in size
Procedure, shortened: as §1

[8] = qHTS RealTime-Glo MT Cell Viability Assay in HepG2 cells - 0 hour (AID 1224889); conditions: RealTime-Glo luminescence; series mostly up to 76.8 µM; also: nearly all actives have a fitted effect of over 50% in size
Procedure, shortened: (§3)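 HepG2 cells (600/well) were dispensed with RealTime-Glo reagents, incubated 5 h at 37 °C, then treated with compounds in DMSO for up to 40 h. Nonlytic NanoLuc luminescence reflecting viable cells was read at each stated time point.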

[9] = A CellTox Green Cytotoxicity Assay to monitor cytotoxicity in HepG2 cells - 8 hour (AID 1224890); conditions: CellTox Green fluorescence; series mostly up to 76.8 µM; also: nearly all actives have a fitted effect of over 45% in size; also: potency is read from the fitted curve at half-maximal effect
Procedure, shortened: as §2

[10] = qHTS assay to identify small molecule antagonists of the androgen receptor (AR) signaling pathway using the MDA cell line in the presence of 0.5 nM R1881 - cell viability counter screen (AID 1259242); conditions: MDA-kb2 viability, CellTiter-Fluor protease fluorescence, 16 h; series mostly up to 92.4 µM; also: nearly all actives have a fitted effect of over 45% in size
Procedure, shortened: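 MDA-kb2 cells (MMTV-luciferase, AR/GR responsive) were treated with compounds plus 0.5 nM R1881 (final) for 16 hr at 37C, 0% CO2. Viability was then read in the same wells as live-cell protease fluorescence (CellTiter-Fluor, 30 min).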

[11] = target: Estrogen receptor (Homo sapiens) (UniProt P03372); test: qHTS assay to identify small molecule antagonists of the estrogen receptor alpha (ER-alpha) signaling pathway using the BG1 cell line in the presence of 0.1 nM 17-beta-estradiol (AID 1259244); conditions: VM7Luc4E2 (BG1) ERE-luciferase, antagonist mode, 0.1 nM E2, 22 h; series mostly up to 92.4 µM; also: nearly all actives have a fitted effect of over 50% in size; also: potency is read from the fitted curve at half-maximal effect
Procedure, shortened: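 VM7Luc4E2 cells (endogenous full-length ER-alpha, 4×ERE-luciferase), kept 5 days in phenol red-free, charcoal-stripped FBS medium; 4,000 cells/well. Compounds added with 0.1 nM (final) 17beta-estradiol, 22 hr at 37C; luminescence read with ONE-Glo after 30 min.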

[12] = qHTS assay to identify small molecule HDAC inhibitors (AID 1259364); conditions: HCT-116 HDAC-Glo I/II luminescence, 2 h; series mostly up to 92.4 µM; also: top concentration of the series differs between compounds; nearly all actives have a fitted effect of over 45% in size
Procedure, shortened: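 Wild-type HCT-116 cells, plated overnight at 37 C, exposed to compounds 2 hr at 37 C; luminogenic HDAC-Glo substrate then added 30 min at room temperature. Luminescence reports relative endogenous class I/II HDAC activity.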

[13] = qHTS assay to identify small molecule HDAC inhibitors - cell viability counter screen (AID 1259365); conditions: HCT-116 viability, CellTiter-Glo ATP luminescence, 2 h; series mostly up to 92.4 µM; also: nearly all actives have a fitted effect of over 50% in size
Procedure, shortened: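 CellTiter-Glo luminescence (30 min, room temperature) reported viability after a 2 h compound exposure at 37 C. Cells: wild-type HCT-116, 1,500 per well, seeded the night before.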

[14] = qHTS assay to identify small molecule agonists of the sonic hedgehog signaling (Shh) pathway - cell viability counter screen (AID 1259366); conditions: NIH/3T3 Gli1-Luc viability, CellTiter-Fluor, 24 h; series mostly up to 92.4 µM; also: nearly all actives have a fitted effect of over 50% in size; also: potency is read from the fitted curve at half-maximal effect
Procedure, shortened: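 Cytotoxicity counter screen: CellTiter-Fluor reagent added after 23 h compound exposure, then 1 h at 37C and fluorescence read. Cells were 3T3 Gli1-Luc, seeded 2,000 per well and dosed 4 h post-plating.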

[15] = qHTS assay to identify small molecule agonists of the sonic hedgehog signaling (Shh) pathway (AID 1259368; calls by dose curve;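 also: NIH/3T3-derived 3T3Gli1-Luc cells carrying a stable Gli1-driven firefly luciferase reporter; nearly all actives have a fitted effect of over 15% in size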); conditions: NIH/3T3 Gli1-Luc reporter, luciferase, 24 h; series mostly up to 92.4 µM
Procedure, shortened: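 NIH/3T3-derived 3T3Gli1-Luc cells with stably integrated Gli1-driven firefly luciferase, 2,000 cells/well, compounds added after 4 hr. Incubated 24 hr at 37C, 5% CO2; luminescence read after 30 min with luciferase reagent at room temperature.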

[16] = qHTS RealTime-Glo MT Cell Viability Assay in HepG2 cells - 16 hour (AID 1224885); conditions: RealTime-Glo luminescence; series mostly up to 76.8 µM; also: nearly all actives have a fitted effect of over 50% in size
Procedure, shortened: as §3

[17] = qHTS assay to identify small molecule antagonists of the estrogen receptor alpha (ER-alpha) signaling pathway using the BG1 cell line in the presence of 0.1 nM 17-beta-estradiol - cell viability counter screen (AID 1259241); conditions: VM7Luc4E2 (BG1) viability, CellTiter-Fluor protease, 22 h, 0.1 nM estradiol agonist added; series mostly up to 92.4 µM; also: nearly all actives have a fitted effect of over 40% in size
Procedure, shortened: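 Cytotoxicity counter-screen: live-cell protease activity measured by fluorescence (30 min reagent step) in the same wells. Cells were VM7Luc4E2 with endogenous ER-alpha and ERE-driven luciferase, treated 22 hr at 37C alongside 0.1 nM 17beta-estradiol final.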

[18] = qHTS assay to identify small molecule antagonists of the sonic hedgehog signaling (Shh) pathway - cell viability counter screen (AID 1259367); conditions: NIH/3T3 Gli1-Luc viability, CellTiter-Fluor, 24 h; series mostly up to 92.4 µM; also: nearly all actives have a fitted effect of over 55% in size
Procedure, shortened: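 NIH/3T3-derived Gli1-Luc reporter cells, 2,000/well, plated 4 hr before compound addition, then stimulated with conditioned medium for 24 hr at 37C. Viability measured in the same wells by CellTiter-Fluor fluorescence, reagent added at 23 hr for 1 hr.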

[19] = qHTS assay to identify small molecule phospholipidosis (PLD) inducers (AID 1259344; active = well fitted curve in the direction sought with a large enough effect; an effect the other way counts as inactive or inconclusive; also: potency is read from the fitted curve at half-maximal effect); conditions: HepG2 phospholipidosis, LipidTOX Red imaging, 24 h; series mostly up to 38.3 µM
Procedure, shortened: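 HepG2 cells, 900/well, treated with compound plus LipidTOX Red for 24 h at 37 C; amiodarone positive and DMSO negative controls. Fixed with paraformaldehyde/Hoechst, then high-content imaging scored LipidTOX pit count and integrated intensity per well and per cell.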

[20] = target: Androgen receptor (Homo sapiens) (UniProt P10275); test: qHTS assay to identify small molecule antagonists of the androgen receptor (AR) signaling pathway using the MDA cell line in the presence of 0.5 nM R1881 (AID 1259243); conditions: MDA-kb2 MMTV-luciferase, R1881 0.5 nM, 16 h; series mostly up to 92.4 µM; also: nearly all actives have a fitted effect of over 50% in size
Procedure, shortened: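 MDA-kb2 cells (MMTV-luciferase, responsive to AR and GR) at 3,000/well, rested 5 h at 37C, 0% CO2, then given compounds plus 0.5 nM R1881 (final) for 16 hr. Luciferase read with ONE-Glo after 30 min at room temperature.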

Sequence of Estrogen receptor (Homo sapiens) (P03372 whole entry, looked up): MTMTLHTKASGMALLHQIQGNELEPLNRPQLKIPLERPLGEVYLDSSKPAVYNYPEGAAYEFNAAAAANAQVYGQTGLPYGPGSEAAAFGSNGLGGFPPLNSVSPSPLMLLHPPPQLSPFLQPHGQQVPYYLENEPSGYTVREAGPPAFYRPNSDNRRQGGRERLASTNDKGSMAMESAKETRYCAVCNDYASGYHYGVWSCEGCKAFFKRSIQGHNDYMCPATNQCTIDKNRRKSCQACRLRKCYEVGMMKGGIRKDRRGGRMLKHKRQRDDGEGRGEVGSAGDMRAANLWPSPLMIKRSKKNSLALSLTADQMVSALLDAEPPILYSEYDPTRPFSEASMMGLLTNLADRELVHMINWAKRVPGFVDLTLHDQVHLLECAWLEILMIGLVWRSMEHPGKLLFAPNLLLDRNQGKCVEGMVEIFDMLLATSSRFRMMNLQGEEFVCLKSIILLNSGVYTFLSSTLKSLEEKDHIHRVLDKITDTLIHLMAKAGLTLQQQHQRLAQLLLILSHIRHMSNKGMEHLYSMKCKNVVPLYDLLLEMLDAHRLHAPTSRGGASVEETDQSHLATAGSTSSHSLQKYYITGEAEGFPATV
Sequence of Androgen receptor (Homo sapiens) (P10275 whole entry, looked up): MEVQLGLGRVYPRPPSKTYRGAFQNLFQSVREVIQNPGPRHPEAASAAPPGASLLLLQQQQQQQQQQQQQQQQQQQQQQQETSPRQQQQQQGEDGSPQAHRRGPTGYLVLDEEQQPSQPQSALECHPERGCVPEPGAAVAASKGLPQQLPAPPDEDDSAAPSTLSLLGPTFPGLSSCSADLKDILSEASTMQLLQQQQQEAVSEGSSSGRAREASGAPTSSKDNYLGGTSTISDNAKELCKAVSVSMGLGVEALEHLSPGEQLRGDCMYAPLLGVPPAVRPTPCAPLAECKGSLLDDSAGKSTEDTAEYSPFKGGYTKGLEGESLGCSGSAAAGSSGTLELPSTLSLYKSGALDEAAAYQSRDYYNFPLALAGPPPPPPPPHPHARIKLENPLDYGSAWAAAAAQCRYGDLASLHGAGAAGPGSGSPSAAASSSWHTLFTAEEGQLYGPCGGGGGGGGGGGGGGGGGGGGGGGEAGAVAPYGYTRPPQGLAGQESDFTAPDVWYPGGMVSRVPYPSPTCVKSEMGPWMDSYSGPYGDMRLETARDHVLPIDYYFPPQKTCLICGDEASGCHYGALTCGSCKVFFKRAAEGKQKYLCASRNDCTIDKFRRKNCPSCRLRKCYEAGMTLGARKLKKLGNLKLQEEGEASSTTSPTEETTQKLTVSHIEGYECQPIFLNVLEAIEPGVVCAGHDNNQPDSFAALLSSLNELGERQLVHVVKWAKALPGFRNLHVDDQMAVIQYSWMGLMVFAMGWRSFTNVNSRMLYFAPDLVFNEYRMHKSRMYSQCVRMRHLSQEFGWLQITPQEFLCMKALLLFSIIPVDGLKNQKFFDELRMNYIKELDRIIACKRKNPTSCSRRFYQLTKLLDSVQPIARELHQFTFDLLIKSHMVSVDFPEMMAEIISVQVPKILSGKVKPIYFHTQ

| Structure (SMILES) | Potency [1] | Potency [2] | Potency [3] | Potency [4] | Potency [5] | Potency [6] | Potency [7] | Potency [8] | Potency [9] | Potency [10] | Potency [11] | Potency [12] | Potency [13] | Potency [14] | Potency [15] | Potency [16] | Potency [17] | Potency [18] | Potency [19] | Potency [20] |
| --- | --- | --- | --- | --- | --- | --- | --- | --- | --- | --- | --- | --- | --- | --- | --- | --- | --- | --- | --- | --- |
| COc1cc(C=O)cc2c1[C@H](COC(N)=O)[C@]1(OC(C)=O)ON2C[C@H]2[C@@H]1N2C(C)=O | inactive | inactive | 0.0977 µM (active) | inactive | 0.245 µM (active) | inactive | inactive | inactive | inactive | inactive | 0.154 µM (active) | inactive | inactive | 6.11 µM (active) | inactive |  |  |  |  |  |
| COc1ccc(OC)c(C=O)c1 | inactive | inactive | inactive | inactive |  |  | inactive | inactive | inactive | inactive | inactive | inactive | inactive | inactive | inactive | inactive | inactive | inactive |  |  |
| Cc1cc(Cl)ccc1O[C@H](C)C(=O)O | inactive | inactive | inactive |  | inactive | inactive | inactive | inactive | inactive | inactive | inactive | inactive | inactive | inactive | inactive | inactive | inactive | inactive |  |  |
| Cn1cc(C2=C(c3cn(C4CCN(Cc5ccccn5)CC4)c4ccccc34)C(=O)NC2=O)c2ccccc21 | inactive | inactive | inactive | inactive | inactive | inactive | inactive | inactive |  | inactive |  | inactive | inactive | inactive | inactive |  | inactive | inactive | 1.78 µM (active) |  |
| CCCCCCCCc1ccc(O)cc1 | 17.5 µM (active) | inactive | 42.7 µM (active) | 43.9 µM (active) | 4.93 µM (active) | 6.76 µM (active) |  | inactive | 17.5 µM (active) |  |  | inactive | inactive |  | inactive |  |  | inactive | inactive |  |
| N#CNC#N | inactive | inactive | inactive |  | inactive | inactive | inactive | inactive | inactive | inactive |  | inactive | inactive | inactive | inactive | inactive | inactive | inactive |  |  |
| CNC(C)Cc1ccc2c(c1)OCO2 (stereo not drawn) | inactive | inactive | inactive |  | inactive | inactive | inactive | inactive | inactive | inactive | inactive | inactive | inactive |  | inactive | inactive | inactive |  | inactive | inactive |
| Clc1ccc(-c2ccc(Cl)c(Cl)c2Cl)c(Cl)c1Cl | inactive | inactive | inactive | inactive |  | inactive | inactive | inactive | inactive | inactive | inactive | inactive | inactive | inactive | inactive |  | inactive | inactive |  |  |
| FC(Cl)(Cl)Cl | inactive | inactive | inactive |  | inactive | inactive | inactive | inactive | inactive | inactive |  | inactive | inactive | inactive | inactive | inactive | inactive | inactive |  | inactive |

— PubChem BioAssay (Tox21)
